Target: Torsin-1A-interacting protein 1 (Homo sapiens) (UniProt Q5JTV8)
Assay: LAP1 binders from COS7 cell lysate, primary screen, small-molecule microarray, 635/667 nm fluorescence (AID 1116)
Details: COS7-hLAP1 lysate binding, 635 nm fluorescence, higher = more signal

Sequence of Torsin-1A-interacting protein 1 (Homo sapiens) (Q5JTV8 whole entry, looked up): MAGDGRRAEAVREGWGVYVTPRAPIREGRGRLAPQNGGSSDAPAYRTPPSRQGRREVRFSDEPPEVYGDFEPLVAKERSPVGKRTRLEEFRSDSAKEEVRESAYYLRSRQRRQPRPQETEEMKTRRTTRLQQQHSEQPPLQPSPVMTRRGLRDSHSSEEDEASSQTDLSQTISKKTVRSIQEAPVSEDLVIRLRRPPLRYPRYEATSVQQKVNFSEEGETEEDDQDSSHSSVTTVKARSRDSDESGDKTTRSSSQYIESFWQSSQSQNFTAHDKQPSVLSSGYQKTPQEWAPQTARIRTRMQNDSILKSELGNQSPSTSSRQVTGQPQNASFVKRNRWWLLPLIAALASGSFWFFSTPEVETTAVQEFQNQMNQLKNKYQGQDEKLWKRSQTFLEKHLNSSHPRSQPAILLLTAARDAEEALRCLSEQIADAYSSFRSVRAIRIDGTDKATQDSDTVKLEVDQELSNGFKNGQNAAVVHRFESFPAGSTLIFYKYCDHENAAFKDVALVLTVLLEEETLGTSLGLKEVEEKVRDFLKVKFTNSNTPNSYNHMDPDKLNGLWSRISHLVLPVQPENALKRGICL

SMILES | composite z-score
CC(C)CON=C1C[C@@H](O)[C@@H](O)[C@@H]2[C@@H]3C(=O)N(C[C@@H]4CCCO4)C(=O)[C@@H]3CC[C@H]12 | 0.241
CCN1C(=O)[C@H]2[C@H]3[C@H](O)[C@H](O)CC(=NO[C@@H]4O[C@H](CO)[C@@H](O)[C@H](O)[C@H]4O)[C@@H]3CC[C@H]2C1=O | -0.442
COc1ccc(-c2ccc3c(n2)CCCN3CC(O)CN2CCCc3nc(C)c(C)cc32)cc1 (stereo not given) | 0.833
CO[C@H]1O[C@H](CO)[C@@H](OC(=O)Nc2ccc3c(c2)OCO3)[C@H](OC(=O)Nc2ccccc2-c2ccccc2)[C@@H]1OC(=O)Nc1ccccc1-c1ccccc1 | 1.28
COC(=O)CC1OC1[C@H](C)[C@@H](OC)C(C)C (stereo not given in full) | 0.601
CO[C@@H]1COC(=O)CC=C[C@@H](C)[C@@H]2C=C[C@H](O)[C@@H](COC(=O)[C@H](C)NC(=O)CC=C[C@H]1C)O2 | -0.0424
N#Cc1ccc(NN2C(C(O)c3cc(C(F)(F)F)cc(C(F)(F)F)c3)C=CC3C(=O)N(c4ccccc4)C(=O)C32)cc1 (stereo not given) | 1.73
CCOC(=O)NN=C1C[C@@H](O)[C@@H](O)[C@@H]2[C@@H]3C(=O)N(C[C@@H]4CCCO4)C(=O)[C@@H]3CC[C@@H]12 | 0.584
COCCOC(=O)N1C(=O)[C@@]2(c3cc(C#CC4(O)CCCCCC4)ccc31)[C@H](C(=O)N1CCN(c3ncccn3)CC1)[C@H]1C(=O)O[C@H](c3ccccc3)[C@H](c3ccccc3)N1[C@@H]2c1ccc(OCCO)cc1 | 0.889
C=CC[C@]1(C(=O)NCc2ccccc2)N=C(c2ccc(OCCCO)cc2)O[C@H]1c1ccccc1 | 1.62

— PubChem BioAssay
